This note sets out measurements from PubChem BioAssay.

The test system of assay [1] is Human papillomavirus type 1a protein E7 (residues 44-93). Kind of assay: HPV1a E7 fragment binders on microarrays, primary screen, biochemical, small-molecule microarray, residues 44-93, 635 nm fluorescence (AID 1108).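 Also: E7 fragment applied at 1 µg/mL in TBST for 1 h at 4 C; score combines spot fluorescence with its signal to noise ratio.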 Conditions: small-molecule microarray binding, fluorescence 635 nm; higher = more signal.
Assay [2] is described as follows: modulators of HCV replicon luciferase signal, primary screen, HCV replication inhibitor project, Huh7 cells, luciferase reporter (AID 1109).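 Also: huh7 hepatoma cells harbouring a luciferase neomycin HCV replicon reporter; luciferase luminescence as measure of HCV replicon replication; test concentration not given here.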 Conditions: 48 h, higher = more signal.
Assay [3] addresses Left-right determination factor 2 (Homo sapiens) (UniProt O00292). The experiment in a line: LEFTY2 binders on small-molecule microarrays, primary screen, biochemical, small-molecule microarray, 635 nm fluorescence scan (AID 1110). Conditions: LEFTY2 binding, higher = more signal.
Assay [4] has as its target Calmodulin-1 (Homo sapiens) (UniProt P0DP23). Kind of assay: CALM1 binders on microarrays, EGTA buffer, profiling panel, biochemical, small-molecule microarray, Cy5-labelled CALM1 (AID 1111).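 Also: labelled calmodulin applied in Tris saline Tween buffer holding calcium plus EGTA and DTT.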 The following applies: Cy5-CALM1 binding fluorescence, higher = more signal.
The target is the same in assay [5]. Kind of assay: calcium-bound CALM1 binders on microarrays, profiling panel, artefact control for SMM control-protein annotation, biochemical, small-molecule microarray, Cy5-labelled CALM1, plus calcium (AID 1112).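 Also: score merges spot fluorescence with signal to noise from triplicate slides.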 Conditions: Cy5-CALM1 binding fluorescence, higher = more signal.
Assay [6] is described as follows: small-molecule microarray binders of probe aWnt5a, primary screen, biochemical, biotinylated probe, 635/667 nm fluorescence (AID 1113).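 Also: score merges 667 nm fluorescence intensity with signal-to-noise per printed feature.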 The following applies: higher = more signal.
Assay [7] is described as follows: small-molecule microarray binders of probe aShh, primary screen, biochemical, biotinylated probe, 635/667 nm fluorescence (AID 1114).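 Also: probe is biotin-labelled aShh protein from a stem cell growth factor screen; measures binding of labelled protein to compounds printed on the slide; score merges feature fluorescence at 667 nm with signal-to-noise.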 Conditions: higher = more signal.
The nature of assay [8]: small-molecule microarray binders of probe aNog, primary screen, biochemical, biotinylated probe, 635/667 nm fluorescence (AID 1115).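 Also: probe is biotinylated aNog protein used at 0.15 µg/mL for 1 h at 4 C; z-score combines 667 nm fluorescence of each spot with its signal to noise.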 The following applies: higher = more signal.
In assay [9] the target is Torsin-1A-interacting protein 1 (Homo sapiens) (UniProt Q5JTV8). The experiment in a line: LAP1 binders from COS7 cell lysate, primary screen, small-molecule microarray, 635/667 nm fluorescence (AID 1116). The following applies: COS7-hLAP1 lysate binding, 635 nm fluorescence, higher = more signal.
Assay [10] deals with Alpha-bungarotoxin (Bungarus multicinctus) (UniProt P60615). The experiment in a line: alpha-bungarotoxin binders on microarray, profiling panel, artefact control for SMM control protein annotation, biochemical, small-molecule microarray, Alexa647 label, 635/667 nm fluorescence (AID 1117). Conditions: alpha-BTX-A647 binding fluorescence, higher = more signal.
Chain of Alpha-bungarotoxin (Bungarus multicinctus) (P60615 whole entry, looked up): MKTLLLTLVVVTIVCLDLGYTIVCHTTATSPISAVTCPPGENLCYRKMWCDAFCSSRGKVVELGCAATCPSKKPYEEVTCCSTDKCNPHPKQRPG

Chain of Torsin-1A-interacting protein 1 (Homo sapiens) (Q5JTV8 whole entry, looked up): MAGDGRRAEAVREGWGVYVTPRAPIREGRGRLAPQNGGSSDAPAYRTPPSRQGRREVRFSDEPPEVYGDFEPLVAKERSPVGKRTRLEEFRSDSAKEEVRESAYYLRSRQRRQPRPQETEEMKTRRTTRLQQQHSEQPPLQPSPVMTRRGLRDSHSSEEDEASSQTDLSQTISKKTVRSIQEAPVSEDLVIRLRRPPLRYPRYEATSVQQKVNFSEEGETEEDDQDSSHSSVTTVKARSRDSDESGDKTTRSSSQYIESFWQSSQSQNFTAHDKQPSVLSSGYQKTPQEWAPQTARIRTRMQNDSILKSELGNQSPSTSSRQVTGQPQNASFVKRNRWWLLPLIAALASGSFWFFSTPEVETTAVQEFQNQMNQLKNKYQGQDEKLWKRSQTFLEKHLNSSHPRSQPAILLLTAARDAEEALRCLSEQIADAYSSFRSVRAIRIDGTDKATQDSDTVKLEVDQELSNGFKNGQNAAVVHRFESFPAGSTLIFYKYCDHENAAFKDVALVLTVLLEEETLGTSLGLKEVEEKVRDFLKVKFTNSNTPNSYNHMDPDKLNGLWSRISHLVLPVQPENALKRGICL
Chain of Left-right determination factor 2 (Homo sapiens) (O00292 whole entry, looked up): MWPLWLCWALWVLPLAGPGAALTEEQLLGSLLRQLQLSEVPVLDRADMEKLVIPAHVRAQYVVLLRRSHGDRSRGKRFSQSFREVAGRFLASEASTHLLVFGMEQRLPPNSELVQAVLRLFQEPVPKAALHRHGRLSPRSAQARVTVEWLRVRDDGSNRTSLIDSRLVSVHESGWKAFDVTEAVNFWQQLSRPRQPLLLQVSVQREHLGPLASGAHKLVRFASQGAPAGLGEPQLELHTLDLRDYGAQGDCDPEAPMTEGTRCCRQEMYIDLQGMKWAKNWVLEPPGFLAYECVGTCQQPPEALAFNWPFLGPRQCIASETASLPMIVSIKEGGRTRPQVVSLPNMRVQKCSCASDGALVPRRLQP

On to `C[n+]1ccc(CCCO)cc1`, for which the composite z-score in [1] was -0.225; in [3], 0.0525; in assay [4], -0.628; in assay [5], 0.371; in [6] it was -0.0462; in [7], 0.475. In addition, the values for the composite z-score in [8], in assay [9] and in assay [10] were -0.253, 1.26 and -0.739, respectively. The z-score in [2] was -0.125.
For the molecule `COCC(=C=CC[C@H](O)c1cccc(OCCO)c1)C[C@H](O)c1ccccn1`, the composite z-score in [1] is 0.0462; in [3] it was -0.0587; in assay [4] it was -0.319; in assay [5] it was -0.621; in [6] it was 0.0151; in [7] it was 0.0952. Also, the composite z-score worked out at 0.167 in [8], 1.68 in assay [9] and 1.26 in [10]. The z-score in assay [2] was -0.0093.
In the case of `CN(C)C(=O)[C@@]1(Cc2ccccc2N=[N+]=[N-])COC(c2ccc(OCCCO)cc2)=N1`, the composite z-score was 1 in [1]; -0.475 in assay [3]; 1.32 in assay [4]; 0.202 in [5]; 0.212 in assay [6]; 0.661 in [7]. For the same molecule, the composite z-score was -1.05 in assay [8], 1.04 in assay [9] and 1.55 in [10]. Moreover, the z-score in assay [2] was -1.69.
Take `COCCOC(=O)N1C(=O)[C@@]2(c3cc(C#CC4(O)CCCCCC4)ccc31)[C@H](C(N)=O)[C@H]1C(=O)O[C@H](c3ccccc3)[C@H](c3ccccc3)N1[C@@H]2c1ccccc1OCCO`: the composite z-score in assay [1] is 1.38; in [3] it was 0.339; in assay [4], -0.0545; in assay [5], -0.0174; in [6], -0.0758; in [7], -0.223. Besides, the composite z-score is -0.531 in [8], 0.529 in [9] and 1.01 in [10]. In assay [2], this molecule came in with a z-score of -3.3.
For `O=C(O)[C@H](Cc1ccccc1)n1cc(-c2ccccn2)nn1`, the composite z-score in assay [1] was 0.55; in [3], -0.0097; in assay [4], 0.429; in [5] it was 0.33; in [6], -0.152; in assay [7] it was -0.0866. The composite z-score in assay [8] is -0.0827; in [9], 0.524; in assay [10], 0.35. Moreover, the z-score in [2] turned out to be 0.107.
As for `C[C@]1(C(=O)NCCN2CCOCC2)c2ccccc2C(=O)N(Cc2ccc(OC(F)(F)F)cc2)[C@H]1c1ccc(CO)cc1`, the composite z-score in [1] was 1.44; in assay [3], -1.24; in assay [4], 0.084; in assay [5] it was -0.0325; in [6] it was -0.252; in assay [7], -0.503. In addition, the composite z-score in assay [8] is -0.313; in assay [9] it was 0.836; in [10] it was 0.396. Also, the z-score in assay [2] is -0.705.
In the case of `COc1c(C)cc(-c2cc3c(c(-c4ccccc4)n2)[Si](C(C)C)(C(C)C)OC3)cc1C`, the composite z-score in assay [1] is -0.689; in assay [3], -0.0473; in [4], -0.319; in assay [5] it was -0.119; in [6] it was -0.184; in assay [7], -0.153. In addition, the composite z-score is -0.122 in [8], -0.16 in assay [9] and 0.857 in [10]. The molecule also yielded a z-score in assay [2] of -0.268.
On to `[N-]=[N+]=NCc1ccccc1[C@H]1OC(c2ccc(OCCCO)cc2)=N[C@@]1(CCS(=O)(=O)c1ccccc1)C(N)=O`, for which the composite z-score in assay [1] is 1.11; in assay [3], 0.264; in assay [4], 0.145; in assay [5] it was 0.257; in assay [6] it was -0.096; in [7], 0.265. The composite z-score in assay [8] was found to be 1.4; in assay [9], 1.47; in [10], 2.43. Further, in assay [2], the z-score was -0.281.
On to `CCOC(=O)C1=CC[C@@H](c2ccccc2C(F)(F)F)N(S(=O)(=O)c2ccc(C)cc2)C1`, for which the composite z-score in assay [1] turned out to be 0.648; in [3], 0.613; in [4], 2.07; in [5] it was 1.07; in [6], 0.274; in [7], 0.584. Also, the composite z-score in assay [8] is -0.395; in [9] it was 1.5; in assay [10], 1.49. In addition, in assay [2], the z-score is -2.98.
Take `CC1CC/C=C\[C@H]2OC34C=CCN(C(C)C)C(=O)[C@H]3N(CCCCCO)C(=O)[C@@H]4C2C(=O)O1` (stereo not given in full): the composite z-score in [1] was -0.806; in assay [3], -2.15; in assay [4], -0.329; in assay [5] it was 0.446; in assay [6], -0.178; in assay [7] it was -0.206. Further, the composite z-score is 0.179 in assay [8], -0.753 in assay [9] and -1.36 in assay [10]. The same molecule had a z-score in [2] of 0.205.
Regarding `COCCCNC(=O)[C@@H]1c2ccccc2C(=O)N(Cc2ccccc2C(F)(F)F)[C@H]1c1ccc(CO)cc1`, the composite z-score was 0.367 in assay [1]; -0.431 in assay [3]; -0.119 in [4]; 0.423 in [5]; -0.152 in [6]; -0.266 in assay [7]. Further, the figures for the composite z-score in assay [8], in [9] and in assay [10] were 0.265, 0.612 and -0.295, respectively. The z-score in [2] is -0.469.
For `COCCOC(=O)N1C(=O)[C@@]2(c3cc(C#Cc4ccc(OC)cc4)ccc31)[C@H](C(=O)NC[C@H](O)c1ccccc1)[C@H]1C(=O)O[C@H](c3ccccc3)[C@H](c3ccccc3)N1[C@@H]2c1ccc(O)cc1`, the composite z-score in assay [1] was 0.872; in assay [3], 0.887; in assay [4] it was 0.0624; in assay [5], -0.0377; in assay [6], -0.0816; in assay [7] it was 0.875. In addition, the values for the composite z-score in assay [8], in assay [9] and in [10] were 0.369, 1.37 and 0.931, respectively. This molecule yielded a z-score in assay [2] of -1.45.
